From PubChem BioAssay (NCI)
This is part of a sample that, as a whole, favours compounds with a hit. Of some 79,000 tested, about 15% had one in any assay. The source made the active and inactive calls. Cut-off read from the data, not from the text of the source: active = growth inhibition above about 70%; inactive = the rest. Where a SMILES comes first, the peptide text is derived from it. [ ]: non-standard residue; d: D form. Ac5c = NC1(C(=O)O)CCCC1

Columns and labels:
[1] = NCI Yeast Anticancer Drug Screen. Data for the rad50 strain (AID 155);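 note: 0% = growth of vehicle-only cultures of the same strain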; conditions: S. cerevisiae rad50 strain growth inhibition; at 50.0 µM; hits give high values
Summary of the method: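 Growth of the mutant yeast was measured after compound exposure and referenced to vehicle-treated cultures.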

[2] = NCI Yeast Anticancer Drug Screen. Data for the mec2-1 strain (AID 157); conditions: S. cerevisiae mec2-1 strain, at 50.0 µM, hits give high values
Summary of the method: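 mec2-1 yeast strain, carrying an alteration in DNA damage repair or cell cycle control, was exposed to compounds; growth inhibition was measured relative to vehicle-treated controls.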

[3] = NCI Yeast Anticancer Drug Screen. Data for the sgs1 mgt1 strain (AID 161);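 note: 0% = growth of cultures given vehicle only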; conditions: S. cerevisiae sgs1 mgt1 strain, at 50.0 µM, hits give high values
Summary of the method: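 This yeast growth screen uses a strain with defined DNA-repair lesions; compound-treated growth is compared with vehicle-treated growth.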

[4] = NCI Yeast Anticancer Drug Screen. Data for the cln2 rad14 strain (AID 165);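 note: 0% = growth equal to vehicle treated cultures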; conditions: S. cerevisiae cln2 rad14 strain, at 50.0 µM, hits give high values
Summary of the method: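 Yeast carrying cln2 and rad14 alterations (cell cycle control and DNA damage repair) were exposed to compounds. Growth inhibition was measured against vehicle-treated controls.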

[5] = NCI Yeast Anticancer Drug Screen. Data for the bub3 strain (AID 167); conditions: S. cerevisiae bub3 mutant strain, at 50.0 µM, hits give high values
Summary of the method: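 Whole-cell yeast assay. The mutant strain was incubated with compounds, and growth inhibition was determined by comparison with vehicle-treated cells.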

[6] = NCI Yeast Anticancer Drug Screen. Data for the mlh1 rad18 strain (AID 175); conditions: S. cerevisiae mlh1 rad18 strain growth inhibition; at 50.0 µM; hits give high values
Summary of the method: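 Growth inhibition of the yeast strain was measured after compound exposure and expressed relative to vehicle-treated controls. The strain carries defined defects in DNA damage repair.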

Measured: growth inhibition

O=C=Nc1ccc(Cc2ccc(N=C=O)cc2)cc1 (tested in a mixture with another compound)
inactive: [1] -6.55% | [2] -1.5% | [3] -12.2% | [4] 8.95% | [5] -0.5% | [6] 14.3%

N#CCCNC1CCCCC1
inactive: [1] 2.95% | [2] 4% | [3] 2.5% | [4] -14.3% | [5] 0.85% | [6] -0.25%

Cc1cc(O[Si](C)(C)C)nc(O[Si](C)(C)C)n1
inactive: [1] 1.7% | [2] -3.7% | [3] 0.15% | [4] -49% | [5] -40.3% | [6] 11.9%

COCC(OC)C(Cl)C(=O)Nc1ccc(Br)cc1 (stereo unspecified)
inactive: [1] 14.6% | [2] 31.1% | [3] 15.2% | [4] -14.4% | [5] 28.9% | [6] 10.8%

NC1(C(=O)NC2(C(=O)O)CCCC2)CCCC1 (H-[Ac5c]-[Ac5c]-OH)
inactive: [1] 8.75% | [2] 2.85% | [3] 0.8% | [4] -6.65% | [5] -42.9% | [6] 40.4%

COC(=N)C(C)C
inactive: [1] 26.4% | [2] 14.9% | [3] 4.9% | [4] 13.1% | [5] -6.2% | [6] 22.6%

Nc1nc(I)nc2c1ncn2C1OC(COS(N)(=O)=O)C(O)C1O (stereo unspecified)
inactive: [1] 67% | [2] 67.5% | [3] 40.9% | [4] 63.6% | [5] 43.9%
active: [6] 78.3%

CC1=C(Br)C(=O)C(c2c(C)cc(C)cc2C)=C(Br)C1=O
active: [1] 97.5% | [2] 98% | [3] 98.2% | [4] 92.8% | [5] 97.5% | [6] 98.5%

O=C(CBr)c1ccc(S(=O)(=O)c2ccccc2)cc1
inactive: [1] 67.3% | [4] 27.9%
active: [2] 92.7% | [3] 85% | [5] 72.2% | [6] 78.3%

CC1(CBr)COC(c2ccccc2)(C2CCCCC2)OC1 (stereo unspecified)
inactive: [1] -1.9% | [2] -14.8% | [3] -5.55% | [4] -1.9% | [5] -13.7% | [6] 23.7%

COC(=O)c1ccc(C)[n+](C2OC(COC(=O)c3ccccc3)C(OC(=O)c3ccccc3)C2OC(=O)c2ccccc2)c1 (stereo unspecified)
inactive: [1] 5.2% | [2] 3.45% | [3] 8% | [4] -25.6% | [5] -14.2% | [6] 29.1%

O=C(OC1COC(n2c(=O)oc3cc([N+](=O)[O-])c([N+](=O)[O-])cc32)C(OC(=O)c2ccccc2)C1OC(=O)c1ccccc1)c1ccccc1 (stereo unspecified)
inactive: [1] -5.15% | [2] 8.6% | [3] 14.4% | [4] -9.15% | [5] -8.55% | [6] 3.35%

Cc1ccccc1C(N)=O
inactive: [1] 23.7% | [2] 3.6% | [3] 11.2% | [4] -12.6% | [5] 12.8% | [6] 26.5%

CC(=O)NC1=C(Sc2ccc(Cl)cc2)C(=O)c2ccccc2C1=O
inactive: [1] 56.2% | [2] 15.8% | [3] 18.3% | [4] -56.4% | [5] 19.9% | [6] 33.2%

CC(=O)Nc1ccc(I)cc1
inactive: [1] 40.7% | [2] 3.2% | [3] 15.2% | [4] -0.8% | [5] -7.65% | [6] 21.9%

CN(C)c1nc(N(C)C)nc(N(C)C=O)n1
inactive: [1] -4.9% | [2] -21.9% | [3] -30.7% | [4] -2.85% | [5] -27.6% | [6] -5.55%

C=COC(=O)N1CCCCC1
inactive: [1] -5.75% | [2] 15.8% | [3] 0.5% | [4] -13.7% | [5] -30.1% | [6] 27.4%

Cc1nn(C)c2ncnc(N)c12
inactive: [1] 10.8% | [2] 0.55% | [3] 17% | [4] -7.8% | [5] -8.85% | [6] 7.7%

CCOC(=O)c1ccc(N(C=O)CCC(OCC)OCC)cc1
inactive: [1] -2.25% | [2] -5.75% | [3] 4.35% | [4] -49.4% | [5] 17.9% | [6] -0.3%

CC(=O)NC1CCC2CCCCC2C1 (stereo unspecified)
inactive: [1] 15.7% | [2] -3.15% | [3] -8.75% | [4] -61% | [5] 32.1% | [6] -17.9%

CSCCC(NC(=O)c1ccccc1)C(=O)O (stereo unspecified)
inactive: [1] -2.95% | [2] -15% | [3] 1.35% | [4] 3.85% | [5] 3.3% | [6] -10.6%

COC(=O)C(=O)CC(=O)CCn1ncc(Cl)c(Cl)c1=O
inactive: [1] -14.3% | [2] -25.4% | [3] -1.3% | [4] 6.45% | [5] -13.6% | [6] -17.7%

CC(=O)C(C)(O)C(OP(=O)(O)O)c1ccccc1 (stereo unspecified)
inactive: [1] 0.65% | [2] -10.5% | [3] 4.6% | [4] -37.4% | [5] -11.1% | [6] 3.55%

CS(=O)(=O)c1cc(=O)[nH]c(=O)[nH]1
inactive: [1] 0.55% | [2] 1.45% | [3] 18.2% | [4] 25.6% | [5] -0.9% | [6] 7.45%

Cc1cc2c(=O)cc(-c3ccc(Cl)cc3Cl)oc2c(C(=O)O)c1C
inactive: [1] -19.6% | [2] 10.9% | [3] 9% | [4] 23.6% | [5] 11.6% | [6] 29.5%

N#C/C(N)=C(\C#N)N=CNc1ccc(N)cc1
inactive: [1] -32.8% | [2] -31.1% | [3] -22.2% | [4] 23% | [5] 1.4% | [6] -10.9%

CC(C)(C)OC(=O)N1CC(C)(C)N2C(=O)C3(CCCO3)C12 (stereo unspecified)
inactive: [1] -4.3% | [2] -9.85% | [3] -7.15% | [4] -0.4% | [5] -16.6% | [6] 5.65%

CS(=O)(=O)C(CCC(=O)c1ccc2ccccc2c1)C(=O)c1ccccc1 (stereo unspecified)
inactive: [1] 3.1% | [2] -12.7% | [3] 5.3% | [4] 20.4% | [5] -2.4% | [6] -7.15%

CC(=O)Oc1ccc(CCNC(c2ccccc2)c2ccccc2)cc1OC(C)=O
inactive: [1] 44% | [2] 13.2% | [3] 42.5% | [4] -7.6% | [5] -17.4% | [6] 38.3%

CCOC(=O)NC(C#N)=C(Cl)Cl
inactive: [1] 37.5% | [2] 47% | [3] 49% | [4] 14.1% | [5] 38.5% | [6] 43.6%

Cc1ccc(NC2=CC(=O)C(=O)c3ccccc32)cc1C
inactive: [1] 35% | [2] 13.1% | [3] 19.4% | [4] 11.4% | [5] 34% | [6] 26.5%

CCOC(=O)Cc1ccccn1
inactive: [1] 5.8% | [2] -22.5% | [3] -37.7% | [4] -14.3% | [5] -14.9% | [6] -6%

O=C(O)C1(C(=O)O)Cc2ccccc2C1
inactive: [1] -15.6% | [2] -12.6% | [3] -9.15% | [4] -9.35% | [5] 9.85% | [6] 14.8%

Cc1nc(N=C(N)N)nc2ccccc12
inactive: [1] 3.4% | [2] -8.45% | [3] 10.7% | [4] 16.8% | [5] 2.65% | [6] 14.2%

N#C/C(=C\NC(=S)Nc1ccccc1Cl)C(=O)c1ccc2ccccc2c1
inactive: [1] -24.4% | [2] -18% | [3] 0.7% | [4] 13.3% | [5] -35.6% | [6] -28.8%

COC(=O)[C@@H]1[C@H]2C[C@@H]3c4[nH]c5ccccc5c4CCN3C[C@@H]2CC[C@@H]1O
inactive: [1] 1.5% | [2] -9.55% | [3] 13.9% | [4] 2.15% | [5] 5.45% | [6] 1.25%

CC(=O)OCCOc1ccccc1Cl
inactive: [1] 2.75% | [2] -5.8% | [3] 3.25% | [4] -16.9% | [5] -23.1% | [6] -13.1%

N/C=N/O
inactive: [1] 19.9% | [2] 4.35% | [3] 16.6% | [4] 18.2% | [5] 18.8% | [6] 22.7%

O=C(NP(=O)(O)NC(Cc1ccccc1)C(=O)O)OCc1ccccc1 (stereo unspecified)
inactive: [1] -7.45% | [2] -6.65% | [3] 4.1% | [4] -18.9% | [5] 1.8% | [6] -12.2%

COC1=C(OC)C(=O)c2cc(SC)c(=O)c(SC)cc2C1=O
inactive: [1] -54.8% | [2] -29.2% | [3] -40.5% | [4] -22.1% | [5] -54.6% | [6] -60.2%

C=Cc1ccc(C)[n+](C[Si](C)(C)O[Si](C)(C)C)c1
inactive: [1] -7.75% | [2] -39% | [3] -8.95% | [4] 19.4% | [5] -22.9% | [6] -20.7%
